# Test results from article PMC5540273 (PLoS ONE, 2017).
# Columns and labels:
# Settings in all cases: concentration: 1 μM, replicates: in singlicate; n = 1
# [1] = system: T1, MINK
# T1 construct: gene MINK1
# [2] = system: MKK7
# [3] = system: MKNK1
# [4] = system: MKNK2
# [5] = system: T2, MLCK
# T2 construct: gene MYLK3
# [6] = system: T3, MLK1
# T3 construct: gene MAP3K9
# [7] = system: MLK2
# [8] = system: MLK3
# [9] = system: MRCKA
# [10] = system: T4, MRCKB
# T4 construct: gene CDC42BPB
# 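Further: KINOMEscan kinase panel screen.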
Structure (SMILES),%Inh [1],%Inh [2],%Inh [3],%Inh [4],%Inh [5],%Inh [6],%Inh [7],%Inh [8],%Inh [9],%Inh [10]
CCCCc1nn2ncccc2c1-c1ccnc(NC2CC2)n1 [GW684374],7%,0%,0%,0%,0%,0%,0%,0%,0%,0%
CNCc1ccc2nc(NC(=O)c3ccc(C(C)(C)C)cc3)cn2c1,53%,8%,17%,10%,14%,8%,0%,6%,6%,14%
O=C(Nc1n[nH]c2nc(-c3cccs3)c(Br)cc12)C1CCCC1 [SB-743341],8%,12%,23%,67%,86%,0%,38%,19%,0%,0%
CC(C)c1cc(-c2ccc3c(N)n[nH]c3c2)nc(N)n1 [GSK2250882],21%,0%,36%,82%,16%,0%,0%,18%,12%,0%
O=C1NC(=O)C(c2ccc(Cl)cc2)=C1Nc1ccc(O)cc1 [SB-340867],11%,0%,0%,0%,0%,0%,0%,4%,8%,0%
Nc1ncnc2occ(-c3ccc4c(c3)CCN4C(=O)Cc3cc(F)ccc3F)c12 [GSK2645446],0%,0%,0%,0%,0%,0%,10%,6%,22%,0%
COc1ccc(Nc2nccc(N3CCC(NC(=O)C(C)c4ccc(Cl)cc4)CC3)n2)cc1 (stereo not drawn) [GSK1379812],51%,0%,36%,5%,0%,0%,0%,52%,20%,0%
COc1ccc(CSc2nnc(-c3ccc4ncsc4c3)o2)cc1C(F)(F)F,0%,0%,0%,0%,0%,0%,23%,0%,0%,0%
CC[C@@H]1CO[C@H](C(=O)Nc2ccccc2)CN1c1cc(-c2ccc3c(N)n[nH]c3c2)nc(NC)n1 [GSK2376236],0%,0%,6%,0%,0%,0%,0%,14%,14%,0%
COc1cc2ncnc(Nc3cccc(Br)c3)c2cc1OC.Cl [GI230329],40%,0%,–,56%,19%,0%,0%,24%,8%,0%
CCn1c(-c2ccccc2)nc2cnccc21 [SB-733416],0%,16%,25%,28%,0%,0%,3%,7%,0%,14%
Cc1ccc(NC(=O)Nc2ccc(Cl)cc2)cc1-c1ccc(C(=O)Nc2ccncc2)cc1 [GSK1398472],11%,21%,10%,7%,0%,0%,0%,15%,16%,0%
COC(=O)c1cccc(NC(=O)NC2CCN(c3ccnc(Nc4ccc(F)cc4)n3)C2)c1 (stereo not drawn) [GSK1379725],0%,0%,0%,1%,0%,0%,0%,0%,4%,0%
COC(=O)C(Cc1ccccc1)NC(=O)NC1CCN(c2ccnc(Nc3ccc(F)cc3)n2)C1 (stereo not drawn) [GSK1379714],2%,0%,0%,0%,5%,0%,0%,15%,22%,0%
O=c1cc(N2CCOCC2)nc2n(Cc3ccccc3F)ccn12 [GSK2297428],8%,0%,0%,0%,0%,0%,0%,38%,4%,0%
COc1ccc(-c2coc3ccc(-c4nnc(C)o4)cc23)cc1,0%,0%,0%,0%,0%,0%,5%,1%,0%,0%
Cc1ccc(NC(=O)Nc2ccccc2F)cc1-c1ccc(C(=O)Nc2ccncc2)cc1 [GSK1398477],0%,0%,4%,0%,11%,4%,17%,33%,17%,30%
COc1ccc(Nc2nccc(N3CCC(NC(=O)c4cc5ccccc5s4)C3)n2)cc1 (stereo not drawn) [GSK1379738],0%,26%,22%,11%,0%,0%,0%,0%,12%,0%
CCn1c(-c2c(N)noc2C)nc2cnccc21 [SB-737856],0%,0%,0%,12%,0%,0%,0%,1%,8%,1%

Structure (SMILES),%Inh [1],%Inh [2],%Inh [3],%Inh [4],%Inh [5],%Inh [6],%Inh [7],%Inh [8],%Inh [9],%Inh [10]
O=C(Nc1n[nH]c2nc(-c3ccco3)c(Br)cc12)C1CCN(Cc2ccccc2)C1.O=C(O)[C@H](O)[C@@H](O)C(=O)O (stereo not drawn) [SB-742034],15%,0%,0%,27%,25%,8%,20%,9%,0%,0%
CNC(=O)c1ccc(C)c(-n2c(C)cc(OCc3ccc(F)cc3F)c(Br)c2=O)c1,0%,0%,0%,100%,0%,0%,0%,19%,0%,8%
Cn1cnc2c(N)ncnc21 [SKF-97623],0%,0%,38%,0%,0%,0%,0%,0%,12%,0%
Fc1ccc(-c2nc[nH]c2-c2ccncc2)cc1 [SB-217360],58%,9%,0%,0%,0%,0%,30%,1%,37%,27%
Cc1c(Cn2c(C)c(C)n3c(=O)cc(N4CCOCC4)nc23)cccc1C(F)(F)F [GSK2328680],0%,0%,0%,0%,0%,0%,0%,8%,0%,6%
Cc1ccccc1Cn1ccn2c(=O)cc(N3CCOCC3)nc12 [GSK2269905],0%,0%,0%,10%,0%,0%,17%,3%,0%,0%
Cc1ccc(NC(=O)Nc2ccc(Cl)c(C(F)(F)F)c2)cc1-c1ccc(C(=O)Nc2ccncc2)cc1 [GSK1398470],20%,0%,3%,0%,0%,10%,36%,17%,1%,5%
CSc1ccc(-c2nc3n(c2-c2ccncc2)CCC3)cc1 [SKF-105561],15%,1%,0%,20%,0%,0%,0%,0%,0%,0%
COc1ccc(CSc2nnc(-c3ccc4nccn4c3)o2)cc1C(F)(F)F,12%,0%,0%,0%,2%,0%,4%,3%,3%,20%
CC(C)c1ccc(O)cc1Nc1ccnc2ccc(C(F)(F)F)cc12 [GW482059],0%,0%,2%,10%,0%,0%,5%,13%,0%,0%
COc1ccc(Nc2nccc(-c3ccc(NC(=O)c4cc5cc(F)ccc5[nH]4)cc3)n2)cc1 [GSK1229496],4%,0%,14%,0%,0%,0%,0%,0%,17%,0%
O=C1NC(=O)C(c2ccc(Cl)cc2)=C1Nc1cccc(Cl)c1 [SB-317651],0%,0%,14%,56%,0%,0%,0%,1%,0%,0%
COC(=O)c1cccc(NC(=O)NC2CCN(c3ccnc(Nc4ccc(OC)cc4)n3)C2)c1 (stereo not drawn) [GSK1379746],0%,7%,3%,2%,4%,0%,0%,0%,24%,0%
Cc1ccc(NC(=O)c2ccc(Cl)cc2)cc1-c1ccc(C(=O)Nc2ccncc2)cc1 [GSK1398467],0%,0%,0%,12%,0%,0%,9%,15%,9%,3%
Cc1c(Cn2c3ccccc3n3c(=O)cc(N4CCOCC4)nc23)cccc1C(F)(F)F [GSK2306394],0%,0%,0%,6%,0%,0%,2%,0%,0%,0%
CNc1nc(-c2ccc3c(N)n[nH]c3c2)cc(N2C[C@@H](C(=O)NC3CCCCC3)OC[C@H]2C)n1 [GSK2375584],11%,0%,10%,0%,0%,0%,23%,20%,4%,0%
Fc1ccc(-c2nn3cccc(F)c3c2-c2ccncc2)cc1 [GW475620],27%,16%,0%,0%,0%,2%,31%,18%,23%,34%
CS(=O)(=O)CCNCc1nc(-c2ccc3ncnc(Nc4ccc5c(cnn5Cc5ccccc5)c4)c3c2)cs1.Cl.Cl [GW569716],1%,0%,0%,23%,0%,1%,0%,0%,17%,18%
